Assay results from PubChem BioAssay (Tox21).
Where “and” joins values, the source holds several entries; their conditions need not be identical. Equal entries are not always repeated. Inconclusive results are not listed. Calls of active or inactive are those of the source. Unless noted, calls follow the shape of the dose curve; as a rule, active = well fitted curve in the direction sought with a large enough effect in the repeat runs; inconclusive = weak or mixed curves; inactive = no such curve, though single readings can be large; an effect the other way counts as inactive or inconclusive.

What was measured:
[1] = qHTS assay for small molecules that induce genotoxicity in human embryonic kidney cells expressing luciferase-tagged ATAD5 (AID 651632); also: nearly all actives have a fitted effect of over 15% in size; also: potency is read from the fitted curve at half-maximal effect
Summary of the method: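 ATAD5-luc HEK293T, 2,000 cells/well; cpd or DMSO pin-transferred; 16 hr, 37C/5% CO2; Amplite 30 min RT; luminescence.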

[2] = qHTS assay for small molecules that induce genotoxicity in human embryonic kidney cells expressing luciferase-tagged ATAD5 - cell viability (AID 651634; calls by dose curve; also: nearly all actives have a fitted effect of over 25% in size; also: potency is read from the fitted curve at half-maximal effect)
Summary of the method: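 Fluorescence from CellTiter-Fluor, reporting protease activity within live cells, served as the viability read-out. HEK293T cells carrying luciferase-tagged ATAD5 had been treated with compound for 15.5 hr at 37C.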

[3] = qHTS assay for small molecule disruptors of the mitochondrial membrane potential - cell viability (AID 720634; calls by dose curve; also: nearly all actives have a fitted effect of over 20% in size; also: potency is read from the fitted curve at half-maximal effect)
Summary of the method: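 Cells: HepG2, 2,000/well, attached overnight. Compound 1 hr, 37 C/5% CO2. +m-MPI dye, +CellTiter-Glo 30 min RT. Readout: luminescence (ATP).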

[4] = qHTS assay for small molecule disruptors of the mitochondrial membrane potential (AID 720635); also: potency is read from the fitted curve at half-maximal effect
Summary of the method: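 Mitochondrial membrane potential tracked with Mito-MPS dye, red aggregates (ex 540/em 590 nm) against green monomers (ex 490/em 535 nm). Compound treatment 1 hr at 37C, dye 30 min in HepG2.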

[5] = qHTS assay to test for compound auto fluorescence at 590 nm (red) in HepG2 cells (AID 720674)
Summary of the method: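 We screened compounds on adherent HepG2 cells, incubating them for an hour at 37 C in 5% CO2 before reading emission at 590 nm under 540 nm excitation; values reflect equivalence to Rose Bengal sodium fluorescence.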

[6] = qHTS assay to test for compound auto fluorescence at 535 nm (green) in HepG2 cells (AID 720675); also: potency is read from the fitted curve at half-maximal effect
[7] = qHTS assay to test for compound auto fluorescence at 460 nm (blue) in HEK293 cells (AID 720678); also: potency is read from the fitted curve at half-maximal effect
Summary of the method: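 HEK293, 2,000 cells/well, 10% dialyzed FBS; attach 4-5 hr 37C; pin compound or DMSO; o/n 37C/5% CO2; fluorescence 405/460 nm; triamterene-equivalent units.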

[8] = qHTS assay to test for compound auto fluorescence at 590 nm (red) in HEK293 cells (AID 720679)
Summary of the method: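 Intensity at 540nm excitation and 590nm emission is reported as Rose Bengal sodium-equivalent autofluorescence. Measurements followed overnight exposure (37C, 5% CO2) of HEK293 cells, 2,000 per well, to 23 nL compound.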

[9] = qHTS assay for small molecule agonists of the p53 signaling pathway - cell viability (AID 651633; calls by dose curve; also: nearly all actives have a fitted effect of over 30% in size; also: potency is read from the fitted curve at half-maximal effect)
Summary of the method: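 Viability counter-read: CellTiter-Glo luminescence (30 min, room temperature) in the same p53RE-bla plates. These plates had been exposed to compounds for 16 h at 37 C.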
% is scaled to controls: 0 for no effect and ±100 for the full control effect; tags tell the direction and shape of the fitted curve or compound fluorescence and quenching.

CCCCCCCCCCCCCCCC[N+](C)(C)CCN(Cc1ccc(OC)cc1)c1ncccn1
active: Potency [4] 11.4 µM
inactive: Potency [1] | Potency [2] | Potency [3] | fluorescence, relative to Rose Bengal [5] 0.0174% [at 18.6 µM] | fluorescence, % of fluorescein control [6] -0.0711% [at 18.6 µM] | fluorescence, % of triamterene [7] 0.0413% [at 18.6 µM] | fluorescence, % of fluorescent control [8] -0.0306% [at 18.6 µM]

CCC1=C[C@@H]2CN(C1)Cc1c([nH]c3ccccc13)[C@@](C(=O)OC)(c1cc3c(cc1OC)N(C)[C@H]1[C@@](O)(C(=O)OC)[C@H](OC(C)=O)[C@]4(CC)C=CCN5CC[C@]31[C@@H]54)C2
inactive: Potency [3] | Potency [5] | Potency [6] | Potency [7]
active: Potency [1] 2.37 µM | Potency [2] 1.19 µM

NNc1nc(-c2ccc([N+](=O)[O-])cc2)cs1
active: Potency [2] 24.3 µM | Potency [3] 17.2 µM | Potency [4] 1.37 µM
inactive: Potency [1] | Potency [5] | Potency [6] | Potency [7] | Potency [8]

OCCCCCCCCCCCCBr
inactive: Potency [1] | Potency [3] | Potency [5] | Potency [6] | Potency [7] | Potency [8]
active: Potency [4] 62.1 µM

On1ccccc1=S
inactive: Potency [9] | Potency [3] | Potency [5] | Potency [6] | Potency [7] | Potency [8]
active: Potency [4] 0.762 µM

O=C(N/N=C/c1ccccc1O)c1ccncc1
inactive: Potency [3] | Potency [5] | Potency [6] | Potency [7]
active: Potency [9] 3.76 µM

CCc1cc(Cc2cc(CC)c(N)c(CC)c2)cc(CC)c1N
active: Potency [4] 27.3 µM
inactive: Potency [1] | Potency [2] | Potency [5] | Potency [6] | Potency [7]

OCCN(CCO)c1nc(N2CCCCC2)c2nc(N(CCO)CCO)nc(N3CCCCC3)c2n1
inactive: Potency [1] | Potency [3] | Potency [5] | Potency [6]
active: Potency [7] 12.6 µM [fluorescent]

CN1CCC(Nc2ncc3ncnc(Nc4ccc(F)c(Cl)c4)c3n2)CC1
inactive: Potency [9] | Potency [2] | Potency [3] | Potency [5] | Potency [6] | Potency [8]

CNc1ccc(O)cc1
inactive: Potency [2] | Potency [5] | Potency [6] | Potency [7] | Potency [8]

CCOC(=O)c1nc(C(Cl)(Cl)Cl)n(-c2ccc(Cl)cc2Cl)n1
inactive: Potency [1] | Potency [2] | Potency [5] | Potency [6] | Potency [7] | Potency [8]

O=[N+]([O-])c1cc(Cl)c(Cl)c(Cl)c1Cl
inactive: Potency [9] | Potency [2] | Potency [3] | Potency [5] | Potency [6] | Potency [8]

O=C(OCC1CO1)C1CCCCC1C(=O)OCC1CO1 (stereo not drawn)
inactive: Potency [9] | Potency [2] | Potency [3] | Potency [4] | Potency [5] | Potency [6] | Potency [7] | Potency [8]

CCN(CC)CCCC(C)Nc1c2ccc(Cl)cc2nc2ccc(OC)cc12 (stereo not drawn)
active: Potency [1] 29.8 µM | Potency [7] 11.2 µM [fluorescent]
inactive: Potency [2] | Potency [5] | Potency [6] | Potency [8]

CCCCCCCCCCCC(=O)NCCCN(C)C
active: Potency [9] 27.3 µM
inactive: Potency [5] | Potency [6] | Potency [8]

Oc1ccc(N=Nc2ccccc2)cc1
active: Potency [3] 6.95 µM | Potency [4] 3.1 µM
inactive: Potency [9] | Potency [5] | Potency [6] | Potency [7] | Potency [8]

Cc1cccc(CN2CCN(C(c3ccccc3)c3ccc(Cl)cc3)CC2)c1 (stereo not drawn)
inactive: Potency [1] | Potency [2] | Potency [3] | Potency [4] | fluorescence, relative to Rose Bengal [5] -0.676% [at 18.6 µM] | fluorescence, % of fluorescein control [6] 0.0228% [at 18.6 µM] | fluorescence, % of triamterene [7] 0.0825% [at 18.6 µM] | fluorescence, % of fluorescent control [8] 0.431% [at 18.6 µM]

Cc1ccc2oc(CN(Cc3ccccc3)C(=O)Nc3c(F)cc(F)cc3F)c(-c3ccc(Cl)cc3)c2c1
active: Potency [4] 18.7 µM
inactive: Potency [1] | Potency [2] | Potency [5] | Potency [6] | Potency [7] | Potency [8]

S=c1[nH]c2ccccc2s1
active: Potency [4] 26.6 µM and 27.3 µM
inactive: Potency [9] | Potency [2] | Potency [3] | Potency [5] | Potency [6] | Potency [8]

O=[N+]([O-])c1cc([N+](=O)[O-])c2ccc(S(=O)(=O)O)cc2c1O
active: Potency [2] 21.6 µM
inactive: Potency [9] | Potency [3] | Potency [4] | Potency [5] | Potency [6] | Potency [7]

CC(C)(C)c1ccc(C(=O)CCCN2CCC(OC(c3ccccc3)c3ccccc3)CC2)cc1
active: Potency [9] 21.1 µM
inactive: Potency [2] | Potency [3] | Potency [5] | Potency [6] | Potency [7] | Potency [8]

CCOc1ccc2nc3cc(N)ccc3c(N)c2c1
active: Potency [4] 2.66 µM
inactive: Potency [1] | Potency [2] | Potency [3] | Potency [5] | Potency [6] | Potency [8]

CC1=C(/C=C/C(C)=C/C=C/C(C)=C/C=O)C(C)(C)CCC1
inactive: Potency [5] | Potency [6] | Potency [8]
active: Potency [9] 43 µM | Potency [2] 60.8 µM | Potency [4] 15.3 µM

O=c1[nH]sc2ccccc12
active: Potency [4] 27.3 µM
inactive: Potency [1] | Potency [2] | Potency [3] | Potency [5] | Potency [6] | Potency [7] | Potency [8]

[Cl][Au]([Cl])[Cl]
inactive: Potency [3] | Potency [5] | Potency [6] | Potency [7]
active: Potency [9] 68.6 µM | Potency [2] 30.6 µM

Cc1cc(C2CCCCC2)n(O)c(=O)c1
active: Potency [4] 3.2 µM
inactive: Potency [9] | Potency [2] | Potency [3] | fluorescence, relative to Rose Bengal [5] 0.33% [at 18.6 µM] | fluorescence, % of fluorescein control [6] -0.0302% [at 18.6 µM] | fluorescence, % of triamterene [7] -0.0951% [at 18.6 µM] | fluorescence, % of fluorescent control [8] -0.0357% [at 18.6 µM]

Nc1ccc2c3c(cccc13)-c1ccccc1-2
active: Potency [4] 4.91 µM | Potency [6] 39.8 µM
inactive: Potency [1] | Potency [5] | Potency [8]

Nc1ccccc1O
active: Potency [4] 60.3 µM
inactive: Potency [1] | Potency [3] | Potency [5] | Potency [6] | Potency [7]

CCN(Cc1cccnc1)C(=O)c1cccc(Cl)c1[C@]1(C)C(=O)N(Cc2ccc(OC)cc2OC)c2ccc(Cl)cc21
active: Potency [2] 9.05 µM | Potency [4] 8.07 µM
inactive: Potency [1] | Potency [3] | Potency [5] | Potency [6] | Potency [7] | Potency [8]

Nc1ccc2cc(S(=O)(=O)O)cc(O)c2c1N=Nc1ccccc1C(F)(F)F
inactive: Potency [1] | Potency [3] | Potency [5] | Potency [6] | Potency [7] | Potency [8]

Cc1[nH]nc2c1N=C(c1ccccc1Cl)c1cc([N+](=O)[O-])ccc1N2
inactive: Potency [3] | Potency [5] | Potency [6] | Potency [7] | Potency [8]
active: Potency [1] 1.93 µM | Potency [2] 30.6 µM | Potency [4] 3.06 µM

CC/C(=C(\c1ccc(O)cc1)c1ccc(OCCN(C)C)cc1)c1ccccc1
inactive: Potency [1] | Potency [5] | Potency [6] | Potency [8]
active: Potency [2] 61.3 µM | Potency [3] 68.7 µM | Potency [4] 24.4 µM

O=CC=C(c1ccccc1)c1ccccc1
active: Potency [4] 30.9 µM
inactive: Potency [1] | Potency [2] | Potency [5] | Potency [6] | Potency [7]

CCN(CC)CCNC(=O)c1c(C)[nH]c(/C=C2\C(=O)Nc3ccc(F)cc32)c1C
active: Potency [9] 11.9 µM
inactive: Potency [3] | Potency [5] | Potency [6] | Potency [8]

CC(C)(C)NC(=O)[C@@H]1C[C@@H]2CCCC[C@@H]2CN1C[C@@H](O)[C@H](Cc1ccccc1)NC(=O)[C@H](CC(N)=O)NC(=O)c1ccc2ccccc2n1
inactive: Potency [1] | Potency [3] | Potency [5] | Potency [6] | Potency [7] | Potency [8]
active: Potency [4] 43.8 µM

O=Cc1cc(O)ccc1Br
active: Potency [4] 62 µM
inactive: Potency [1] | Potency [2] | Potency [3] | Potency [5] | Potency [6] | Potency [8]

CSc1ccc2c(c1)C(N1CCN(C)CC1)Cc1ccccc1S2 (stereo not drawn)
inactive: Potency [1] | Potency [3] | Potency [5] | Potency [6] | Potency [7] | Potency [8]

COc1cccc(N)c1
inactive: Potency [9] | Potency [3] | Potency [5] | Potency [6] | Potency [7] | Potency [8]
active: Potency [2] 13.8 µM

CCN(CCC#N)c1ccc(N=Nc2c(Cl)cc([N+](=O)[O-])cc2Cl)cc1
active: Potency [2] 54.5 µM | Potency [3] 19.3 µM
inactive: Potency [1] | Potency [5] | Potency [6] | Potency [7] | Potency [8]

Cc1cc(O)c2ccccc2c1O
inactive: Potency [1] | Potency [2] | Potency [3] | Potency [5] | Potency [6] | Potency [7] | Potency [8]
